Experimental data published in article PMC5913336, “True equilibrium measurement of transcription factor-DNA binding affinities using automated polarization microscopy”.

Biological target: T1, Zelda (Drosophila melanogaster, UniProt Q9VWC6 1319-1447)
T1 sequence: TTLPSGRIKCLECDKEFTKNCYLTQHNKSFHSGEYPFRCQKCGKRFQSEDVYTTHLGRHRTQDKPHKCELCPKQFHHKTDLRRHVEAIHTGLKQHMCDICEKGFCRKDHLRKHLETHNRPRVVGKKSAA
Experiment: FP; 33 mM phosphate pH 7.0, 90 mM NaCl, 0.01% Tween 20, 0.1 mM DTT, 0.5% agarose; room temperature
Conditions: tags: N-GST (pGEX-6P-1, kept); dsDNA, one strand shown

| Sequence | binding signal | Kd |
| --- | --- | --- |
| AATTTCAGCTACC | 15.7 Kd / Kd of best base at the position |  |
| AATTTCAGGTTCC | 14.1 Kd / Kd of best base at the position |  |
| AATTTCAGGTACC |  | ~5.7 nM |
| CATTTCAGGTACC | 1.46 Kd / Kd of best base at the position |  |
| AATTTCCGGTACC | 36.1 Kd / Kd of best base at the position |  |
| AATTTCAGGCACC | 9.39 Kd / Kd of best base at the position |  |
| AATTGCAGGTACC | 1.37 Kd / Kd of best base at the position |  |
| AATTTCAGGGACC | 12.3 Kd / Kd of best base at the position |  |
| AATTTCAGGTAAC | 1.38 Kd / Kd of best base at the position |  |
| ACTTTCAGGTACC | 1.87 Kd / Kd of best base at the position |  |
| ATTTTCAGGTACC | 1.63 Kd / Kd of best base at the position |  |
